# A selection: hits, their analogues and other compounds. The true share with any hit is near 2%.
# CF NFkB block = cystic fibrosis NF-kB activation inhibition; KKLEB NF-kB-GFP reporter, PAF-induced, GFP fluorescence overnight; inhibition, % at 5 µM; actives 0.86% (n = 360,000); AID 588850;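 active = at least 50% inhibition at 5 µM, scaled per plate between neutral and stimulator controls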;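 note: PAF is a Pseudomonas aeruginosa culture filtrate used as stimulus; plate controls were PAF-stimulated DMSO wells for no effect and unstimulated DMSO wells for full effect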
# LGR2 inh = blocks bursicon-induced cAMP signaling via Drosophila LGR2 | AID 720647 | actives 0.35% (n = 380,000) | inhibition, % at 9.99 µM | HEK293 LGR2, CRE-luciferase, bursicon-stimulated, 4 h;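 active = drop in luminescence signal, shown as inhibition above about 50% in the replicate tests, limit read from the data, passing the limit was not always enough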;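 note: agonist challenge used bursicon conditioned medium at about half maximal strength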
# EWS-Fli block = EWS/Fli transcriptional activity inhibition; A673 NR0B1-luciferase reporter, viability-normalised; inhibition, % at 12.6 µM; actives 0.67% (n = 350,000); AID 651661;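 active = mean inhibition of at least 50% after viability correction, with every replicate also passing that limit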;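 note: firefly luciferase signal divided by Alamar Blue viability fluorescence both relative to DMSO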
# KKLEB tox = CF airway cell cytotoxicity counter-screen; actives 0.36% (n = 360,000); activity change (cytotoxicity), % at 5 µM; KKLEB CF airway cells viability, ATPlite luminescence, overnight; active compounds read low; cells stimulated with P. aeruginosa culture filtrate;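 active = corrected activity change at or below -50% at 5 µM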
# Shn3 3UTR inh = reduces Shn3 3'UTR luciferase signal in osteoblasts; inhibition, % at 12.5 µM; Clone20 osteoblast Shn3 3'UTR firefly luciferase, 24 h; AID 588674; actives 0.52% (n = 360,000);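 active = mean inhibition of at least 75% with every replicate also reaching 75%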;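 note: 0% = median of neutral control wells and 100% = pilot-screen positive control compound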
# PAX8 inh HTS = inhibitors of PAX8 transcriptional activity in RMG-I cells. inhibition, % at 12.6 µM. actives 1.2% (n = 360,000). RMG-I TPO-luciferase reporter, SteadyGlo, 24 h;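 active = mean replicate inhibition at least 60% with every replicate also reaching 60%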;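 note: luciferase light reporting Pax8 driven TPO promoter activity; plate controls were median of neutral control wells for no effect and mitoxantrone controls for full effect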
# CF NFkB inh conf = CF NF-kB inhibition confirmation, single concentration; shares compounds with CF NFkB block; KKLEB CF airway cells, PAF-induced NF-kB-GFP fluorescence, overnight; inhibition, % at 5 µM; actives 64% (n = 1,300); in the data active = inhibition above about 40%;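 note: stimulus PAF is a Pseudomonas aeruginosa filtrate and not platelet activating factor; plate controls were DMSO wells with stimulus for no effect and unstimulated DMSO wells for full effect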
# Active calls of the source: *; ? = inconclusive; / = no result shown.
SMILES,CF NFkB block,LGR2 inh,EWS-Fli block,KKLEB tox,Shn3 3UTR inh,PAX8 inh HTS,CF NFkB inh conf
Cc1cc(C)c2nc(C(F)(F)F)c(C#N)c(N)c2c1,70*,/,/,-16,11,/,92*
COc1ccc(-c2ccc([C@H]3[C@@H](CO)N4C(=O)CN(Cc5ccccc5)C[C@@H]34)cc2)cc1,/,-14,1,/,/,-17,/
CCOC(=O)C1=C(C)Nc2ccccc2N=C1NC(=O)c1oc2ccccc2c1COC,55*,2,-8,-15,4,65*,58*
CN(Cc1ccco1)c1ncnc2ccc(-c3ccoc3)cc12,66*,/,-3,-10,-10,8,56*
CC(Sc1nc2ncc(Cl)cc2[nH]1)C(=O)Nc1ccccc1[N+](=O)[O-] (centres undefined),53*,6,-2,-14,0,7,3
C[C@@H]1CN([C@@H](C)CO)C(=O)c2cc(NS(=O)(=O)c3cccs3)ccc2O[C@@H](C)CCCCO[C@H]1CN(C)Cc1ccc(C(=O)O)cc1,/,3,-5,/,/,0,/
CCC/C=C/c1ccc(CN2C(C(C)C)C(=O)N(Cc3cn(Cc4ccco4)nn3)CCS2(=O)=O)cc1 (centres undefined),52*,5,8,8,3,28,45*
Cc1ccc(C(=O)Nc2cccc(C(F)(F)F)c2)cc1NC(=O)c1nccn1C,19,3,-29,3,-6,3,/
CS(=O)(=O)Nc1cccc(-c2cc(NC=O)c3ncc(-c4ccc(F)cc4)n3c2)c1,52*,-43,3,-28,48,81*,53*
OCC1CCCN(c2ncnc3scc(-c4ccccc4)c23)C1 (centres undefined),50*,8,-8,-28,-5,11,40*
O=C(Nc1ccccc1)c1ccc(Nc2c([N+](=O)[O-])cc([N+](=O)[O-])c3ccccc23)cc1,-24,21,/,-3,70,18,/
COc1cccc2sc(N3CCN(c4nc5ccccc5s4)CC3)nc12,56*,/,/,-34,62,-6,29
CC(=O)c1ccc(Nc2ncnc3ccc(Br)cc23)cc1,60*,/,-10,-27,0,-4,46*
O=C(Nc1nc2ccc(Cl)cc2s1)[C@@H]1CCCN1C(=O)c1cccs1,53*,-25,-21,-21,-16,-10,39
CC(=O)Oc1c(Cl)cc(N(C(C)=O)S(=O)(=O)c2ccccc2)c2ccccc12,57*,15,-28,-19,11,20,54*
C[C@]12C=CC(=O)C=C1CCC1C3CC[C@](O)(C(=O)CO)[C@@]3(C)CC3OC312 (some centres undefined),13,-2,/,6,-3,-16,/
COc1cccc(C(=O)N2C(C(C)C)COc3cc(Br)ccc3S2(=O)=O)c1 (centres undefined),50*,17,-4,27,-11,10,55*
Oc1ccc(Br)cc1-c1nc2cnccn2c1NC1CCCC1,80*,/,/,-26,32,4,90*
COc1cc(C2c3cc4c(cc3C(O)C3COCC23)OCO4)cc(OC)c1OC (centres undefined),18,0,-1,-12,-3,/,/
CC(C)C[C@@H](CN1CCCC1CN1C(=S)NC[C@@H]1Cc1ccc(O)cc1)N1C[C@H](Cc2ccc(O)cc2)N(CC2CCCCCC2)C1=S (some centres undefined),52*,16,22,0,83,82*,61*
CCC(=O)Nc1nc(C)c(-c2csc(Nc3cccc(O)c3)n2)s1,62*,-7,12,-4,38,17,87*
CCc1cc(-c2[nH]ncc2-c2ccc(OC)cc2)c(O)cc1O,76*,36,-15,3,1,13,81*
C[C@@H]1CCCCO[C@H](CN(C)C(=O)Nc2ccc3c(c2)OCO3)[C@H](C)CN([C@H](C)CO)C(=O)c2cc(NC(=O)c3ccccc3)ccc2O1,/,-3,-4,/,/,-25,/
COc1cc(/C=C/C(=O)N2CCC=CC2=O)cc(OC)c1OC,81*,100*,70*,16,38,105*,33
COc1ccc(-c2oc3ccc(-c4cc(OC)c(OC)c(OC)c4)cc3c2C#Cc2ccccn2)cc1,72*,19,30,4,16,52,28
SMILES,CF NFkB block,LGR2 inh,EWS-Fli block,KKLEB tox,Shn3 3UTR inh,PAX8 inh HTS,CF NFkB inh conf
CCCCCCSc1cc(-c2nc3ccc(C)cn3c2NCc2ccccc2)ccc1OC,53*,-22,13,-3,-4,1,30
C[C@@H]1CN([C@H](C)CO)C(=O)Cc2cc(NC(=O)Nc3ccc(F)cc3)ccc2O[C@H]1CN(C)CC1CC1,/,26,-5,/,/,-7,/
COC(=O)c1c2oc(c1C(=O)OC)C(=O)N(C)Cc1cn(nn1)C[C@H](Cc1ccccc1)NC(=O)N[C@H](CO)CC2,/,/,7,/,/,-8,/
CCC(CO)Oc1cc(NCc2cc(C)cc(C)c2)c2ncn(C(C)C)c2c1 (centres undefined),67*,16,12,-4,3,18,24
C[C@@H]1CN([C@H](C)CO)C(=O)c2cc(NC(=O)Cc3ccccc3)ccc2O[C@@H](C)CCCCO[C@@H]1CN(C)Cc1ccccc1,/,4,13,/,/,25,/
Cc1cccc(Nc2nc(N)c([N+](=O)[O-])c(N3CC(C)OC(C)C3)n2)c1 (centres undefined),13,-1,8,-8,27,11,/
CN(C)c1ccc(C(C(=O)NCc2ccccc2)N(Cc2ccco2)C(=O)c2snc(C(N)=O)c2N)cc1 (centres undefined),99*,?,20,-42,14,43,89*
Cc1ccc(S(=O)(=O)Oc2ccc(/C=N/NC(=O)c3nn(C)cc3[N+](=O)[O-])cc2)cc1,51*,/,-5,-34,5,-13,-57
CCCC1/C(=N/O)CC(c2ccccc2)NC1c1ccccc1 (centres undefined),75*,14,13,-3,32,14,60*
CNC(=O)c1ccc(NC(=O)C2CCN(c3ncnc4sc(C)c(C)c34)CC2)cc1,60*,0,1,-18,26,3,60*
COc1ccc(-c2c(-c3ccc(O)cc3O)n[nH]c2C)cc1OC,7,/,/,-5,1,/,/
CC(=O)c1cccc(NC(=O)Nc2cccnc2)c1,57*,/,/,-5,13,/,77*
Cc1cccc(S(=O)(=O)N2CCCCN3[C@H](CO)[C@H](c4ccc(C#C[C@H](C)O)cc4)[C@H]3C2)c1,/,4,18,/,/,86*,/
C=CCNC(=O)/C(C#N)=C/c1ccc(OS(=O)(=O)c2ccc(C)cc2)c(OC)c1,75*,13,2,-18,12,-21,-39
CN1c2ccc(C#Cc3cccnc3)cc2[C@H]2[C@H](CCN2C(=O)C2CCCCC2)[C@H]1CO,/,-6,9,/,/,-4,/
Cc1ccc(S(=O)(=O)Nc2nc3ccccc3nc2Nc2cccc(S(=O)(=O)N3CCCC3)c2)cc1,69*,3,1,-44,26,-4,71*
Clc1ccc2[nH]c(-c3ccccc3)cc2c1,-11,/,/,-4,-35,/,/
C[C@@H]1CCCCO[C@H](CN(C)S(=O)(=O)c2cccs2)[C@H](C)CN([C@H](C)CO)C(=O)c2cc(NS(=O)(=O)c3ccc(Cl)cc3)ccc2O1,/,12,13,/,/,30,/
Cc1cccc(N=C2NN=C(c3c(C)[nH]c4ccccc34)CS2)c1,-16,-1,15,16,44,74*,/
O=C(C[n+]1cc(-c2ccccc2)n2c1CCCCC2)c1ccc(Cl)cc1,3,13,-15,-6,3,40,/

# Screening results as filed in PubChem BioAssay.
